Compound activity (PubChem BioAssay)
Sampled rows, rich in hits. Any-hit rate of the full collection: about 6.2%.
Gal4-VP16 FLuc – counter-screen for ROR gamma inhibitors: Gal4-VP16 reporter; Potency, µM (highest dose often 53.6 µM), hits mostly inhibitors; actives 3.5% (n = 310,000); Drosophila S2 Gal4-VP16 UAS-luciferase, luminescence, 20 h;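 also: Gal4-VP16 expression switched on by copper sulfate through the metallothionein promoter; nearly all actives have a fitted effect of over 50% in size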
RORgamma inh – ROR gamma (mouse) transcription inhibition; Potency, µM (top dose mostly 53.6 µM), actives largely listed as inhibitors; AID 2551; P51450; Drosophila S2 Gal4-RORgamma UAS-luciferase reporter, 20 h; actives 5.4% (n = 310,000); also: nearly all actives have a fitted effect of over 60% in size
Target sequence (P51450 whole entry, looked up, the tested form may be a part): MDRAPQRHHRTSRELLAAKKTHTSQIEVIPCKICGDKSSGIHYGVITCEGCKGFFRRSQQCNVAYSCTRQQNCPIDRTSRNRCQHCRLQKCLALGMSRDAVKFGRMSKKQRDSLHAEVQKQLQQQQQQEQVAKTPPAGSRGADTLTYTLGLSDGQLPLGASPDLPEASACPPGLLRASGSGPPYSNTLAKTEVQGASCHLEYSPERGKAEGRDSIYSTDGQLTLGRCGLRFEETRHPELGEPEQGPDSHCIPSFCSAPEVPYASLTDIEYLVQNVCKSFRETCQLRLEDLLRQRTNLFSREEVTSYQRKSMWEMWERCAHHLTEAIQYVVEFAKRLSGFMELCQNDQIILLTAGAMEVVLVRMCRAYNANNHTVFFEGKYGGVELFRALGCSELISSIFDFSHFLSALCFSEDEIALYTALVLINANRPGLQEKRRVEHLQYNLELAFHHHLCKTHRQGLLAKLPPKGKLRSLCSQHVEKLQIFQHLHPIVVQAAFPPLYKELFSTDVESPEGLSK
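Drosophila Schneider cells stably carrying a metallothionein-driven Gal4 DBD–ROR gamma fusion and a UAS-Photinus luciferase reporter were exposed to compound for 1 hr, then induced with copper sulfate (700 uM final) for 20 hr at ambient temperature before luminescence reading.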
KinaseGlo FLuc – counter-screen: inhibitors of Kinase-Glo firefly luciferase; Potency, µM (top dose mostly 38.3 µM), most hits filed as inhibitors; Q27757; actives 0.28% (n = 200,000); AID 1379; Kinase-Glo luciferase, ATP luminescence, 8 min; also: nearly all actives have a fitted effect of over 60% in size
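Light output from Kinase-Glo luciferase with luciferin and 10 uM ATP in 50 mM imidazole pH 7.2, KCl, MgCl2, Tween 20, BSA; compound pin-delivered, 8-min ambient incubation, then luminescence read.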
Of the large screens only hits and unclear results are named; the others gave an inactive call. Calls follow the shape of the dose curve; as a rule, active = well fitted curve in the direction sought with a large enough effect; inconclusive = small, poorly fitted or top-dose-only effect, or another doubt; inactive = no such curve, though single readings can be large; an effect the other way counts as inactive or inconclusive.

CCOC(=O)C(CC)/C(C)=N/NC(=O)c1ccc([N+](=O)[O-])cc1 (stereo not drawn)	Gal4-VP16 FLuc inconclusive, RORgamma inh 13µM
COc1ccc(-c2cc3ncnc(Cl)c3s2)cc1	none (no result: KinaseGlo FLuc)
COc1ccc(C(=O)/C=C2/c3ccccc3CC(C)(C)N2C)cc1OC	RORgamma inh inconclusive
COc1cc(O)c(C(CC(=O)N2CCOCC2)c2ccc(N(C)C)cc2)c(OC)c1 (stereo not drawn)	none (no result: KinaseGlo FLuc)
CN(C)c1ccc(/C=N/NC(=O)c2ccccc2)cc1	RORgamma inh inconclusive, KinaseGlo FLuc inconclusive
COC(=O)c1ccc(/C=C2/SC(=S)N(CCCC(=O)Nc3ccc(O)cc3)C2=O)cc1	none (no result: KinaseGlo FLuc)
O=C(COc1ccccc1)Nc1ncn[nH]1	none (no result: KinaseGlo FLuc)
CN1CCN(c2ncc3nc(CCc4ccccc4)c(=O)n(C4CC4)c3n2)CC1	RORgamma inh inconclusive (no result: KinaseGlo FLuc)
Cc1ccc(N2CC(C(=O)N3CCCCCC3)CC2=O)cc1 (stereo not drawn)	none (no result: KinaseGlo FLuc)
COc1ccc(-n2cnnc2SCC(=O)Nc2cc(S(=O)(=O)N3CCCCC3)ccc2C)cc1	RORgamma inh inconclusive
O=C(NCCCn1ccnc1)C1CCN(S(=O)(=O)c2ccc(F)cc2)CC1	none (no result: KinaseGlo FLuc)
NC(=S)N/N=C/c1ccccc1OCCSc1ccc(Cl)cc1	Gal4-VP16 FLuc 28µM, RORgamma inh inconclusive
O=C(COc1ccc2ccccc2c1)Nc1nccs1	Gal4-VP16 FLuc 16µM, RORgamma inh 10µM
O=C(c1c[nH]c(C(=O)C(Cl)(Cl)Cl)c1)c1ccccc1Br	Gal4-VP16 FLuc inconclusive
CC(C)(C)C(=O)N1CCC[C@H]1C(O)(c1ccccc1)c1ccccc1	Gal4-VP16 FLuc 22µM, RORgamma inh inconclusive
O=C(N/N=C/c1ccc[nH]1)c1ccc(COc2cccc3cccnc23)cc1	Gal4-VP16 FLuc 14.1µM, RORgamma inh 12.6µM
O=C(NC(=S)NC1CCCCCC1)c1cncc(Br)c1	Gal4-VP16 FLuc 6.31µM, RORgamma inh 3.55µM
S=c1nc2ccccc2c2nc(-c3ccccc3Cl)[nH]n12	Gal4-VP16 FLuc 1.6µM, RORgamma inh 0.35µM (no result: KinaseGlo FLuc)
COc1ccc(C(=O)NC(=S)N2CCCC2)cc1	none (no result: KinaseGlo FLuc)
CC(=O)Nc1nc2ccccc2n1Cc1ccccc1Cl	Gal4-VP16 FLuc 2.2µM, RORgamma inh 0.89µM (no result: KinaseGlo FLuc)
O=C(COc1cccnc1[N+](=O)[O-])NCCc1ccccc1	none
C=CCN1c2ccccc2[C@]23C[C@@H](C(=O)OC)N(S(=O)(=O)c4c(C)noc4C)C2=NC(C(=O)OC)=C(C(=O)OC)[C@H]13	none (no result: Gal4-VP16 FLuc, RORgamma inh)
O=C(c1cc2ccc([N+](=O)[O-])cc2oc1=O)N1CCOCC1	none
CCO/C(C)=C1\C(=O)Nc2ccccc21	none (no result: KinaseGlo FLuc)
Cc1ccc(-c2ccc(CO)o2)cc1N	none
NS(=O)(=O)c1ccc(NC(=S)NCCc2ccccc2)cc1	none
COc1ccc(-c2csc(NC(=S)NC(=O)c3ccc(S(=O)(=O)N(C)C)cc3)n2)cc1OC	Gal4-VP16 FLuc inconclusive, RORgamma inh 2.8µM (no result: KinaseGlo FLuc)
CCOc1cc(C(=O)NC(=S)Nc2nc(C)cc(C)n2)cc(OCC)c1OCC	Gal4-VP16 FLuc inconclusive, RORgamma inh 11.2µM (no result: KinaseGlo FLuc)
COc1cc(/C=N/NC(=S)Nc2cccc(C(=O)O)c2)ccc1O	RORgamma inh inconclusive
CCNc1nc(NCC)nc(ON=C(C)C)n1	RORgamma inh inconclusive
CCOC(=O)c1c(C)c(C(=O)NCc2ccc3c(c2)OCO3)c(C)n1CC	none
CC1(C)CC(=NO)CC(C)(C)N1	none
CSc1ccc(S(=O)(=O)NCc2ccccc2C)cc1	none
CCOc1ccccc1N=Nc1c(C)[nH]n(C(N)=S)c1=O	Gal4-VP16 FLuc 1.3µM, RORgamma inh 0.45µM (no result: KinaseGlo FLuc)
Cc1ccccc1C(=O)NC(=S)NCCc1ccccc1	Gal4-VP16 FLuc inconclusive, RORgamma inh 7.9µM
CCCCC(=O)Nc1cccc(-c2nc3ncccc3o2)c1	none
Fc1ccccc1NC(=S)NCCc1cccc(Cl)c1	Gal4-VP16 FLuc 10µM, RORgamma inh 7.08µM (no result: KinaseGlo FLuc)
CCOC(=O)c1c(C)c(C(=O)NCc2ccc3c(c2)OCO3)c(C)n1C	none
CCOc1cccc(CNCCCSc2ncccn2)c1	none (no result: KinaseGlo FLuc)
C[C@@H](C(=O)NCc1ccc(C(F)(F)F)nc1)[C@H]1C[C@]1(C)[C@H](NC(=O)OCc1ccccc1)c1ccccc1	none
Cc1ccc2nc(-c3ccc(O)c(O)c3)cn2c1	Gal4-VP16 FLuc inconclusive (no result: KinaseGlo FLuc)
CC1(C)CC[C@]2(C(=O)O)CC[C@]3(C)C(=CCC4[C@@]5(C)CC[C@H](O)C(C)(C)C5CC[C@]43C)C2C1 (stereo partly drawn)	RORgamma inh 6.31µM
COc1ccc(C)cc1N(C(=O)c1ccccc1F)c1nc2ccccc2s1	none
CC(=O)Nc1ccc(S(=O)(=O)Nc2nc3ccccc3nc2-n2ccc(=NC(=O)c3ccc(F)cc3)cc2)cc1	none
CC(C)CC(CSc1ccc(Br)cc1)N1CCN(CCc2ccccc2)CCC1=O (stereo not drawn)	none (no result: KinaseGlo FLuc)
CC(=O)Nc1nc2ccccc2n1CCOc1ccccc1Cl	Gal4-VP16 FLuc 1.3µM, RORgamma inh 0.79µM
Cc1cc(C)c2nc(SCC(=O)NCCN3C(=O)CSC3=O)cc(C)c2c1	none (no result: KinaseGlo FLuc)
O=C(NCCO)C(F)(F)C(F)(F)C(F)(F)OC(F)(C(=O)NCCO)C(F)(F)F (stereo not drawn)	none
N#Cc1ccc(NCCNCC(=O)N2N=CCC2C#N)nc1 (stereo not drawn)	none (no result: KinaseGlo FLuc)
COC(=O)c1ccc(NC(=S)NC2c3ccccc3CC2O)cc1 (stereo not drawn)	none
Nc1nnc(SCC(=O)OCC(=O)Nc2ccccc2)s1	none
CC/C(=N\NC(=S)Nc1ccc(OC)cc1)c1ccc(OC(F)F)cc1	Gal4-VP16 FLuc inconclusive, RORgamma inh 13µM
